Structures are written as SMILES. Hit rate of the full screen: of about 310,000 compounds, about 14,000 (4.5%) showed an effect of 50% or more. Effects have a minus sign here. This is one part of a sample in which strong results are shown more often than they occur.

The source of these data is publication PMC4336329 (PLoS ONE, 2015).
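Note: peak tail current of the secondary pulse compared with the same well before compound.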

For the test, the target named is human ether-à-go-go-related gene (hERG) potassium channel (human, UniProt Q12809). Kind of test: primary screen, population patch clamp on CHO cells stably expressing hERG; higher = less effect of the substance.
Sequence of human ether-à-go-go-related gene (hERG) potassium channel (Q12809 whole entry, looked up): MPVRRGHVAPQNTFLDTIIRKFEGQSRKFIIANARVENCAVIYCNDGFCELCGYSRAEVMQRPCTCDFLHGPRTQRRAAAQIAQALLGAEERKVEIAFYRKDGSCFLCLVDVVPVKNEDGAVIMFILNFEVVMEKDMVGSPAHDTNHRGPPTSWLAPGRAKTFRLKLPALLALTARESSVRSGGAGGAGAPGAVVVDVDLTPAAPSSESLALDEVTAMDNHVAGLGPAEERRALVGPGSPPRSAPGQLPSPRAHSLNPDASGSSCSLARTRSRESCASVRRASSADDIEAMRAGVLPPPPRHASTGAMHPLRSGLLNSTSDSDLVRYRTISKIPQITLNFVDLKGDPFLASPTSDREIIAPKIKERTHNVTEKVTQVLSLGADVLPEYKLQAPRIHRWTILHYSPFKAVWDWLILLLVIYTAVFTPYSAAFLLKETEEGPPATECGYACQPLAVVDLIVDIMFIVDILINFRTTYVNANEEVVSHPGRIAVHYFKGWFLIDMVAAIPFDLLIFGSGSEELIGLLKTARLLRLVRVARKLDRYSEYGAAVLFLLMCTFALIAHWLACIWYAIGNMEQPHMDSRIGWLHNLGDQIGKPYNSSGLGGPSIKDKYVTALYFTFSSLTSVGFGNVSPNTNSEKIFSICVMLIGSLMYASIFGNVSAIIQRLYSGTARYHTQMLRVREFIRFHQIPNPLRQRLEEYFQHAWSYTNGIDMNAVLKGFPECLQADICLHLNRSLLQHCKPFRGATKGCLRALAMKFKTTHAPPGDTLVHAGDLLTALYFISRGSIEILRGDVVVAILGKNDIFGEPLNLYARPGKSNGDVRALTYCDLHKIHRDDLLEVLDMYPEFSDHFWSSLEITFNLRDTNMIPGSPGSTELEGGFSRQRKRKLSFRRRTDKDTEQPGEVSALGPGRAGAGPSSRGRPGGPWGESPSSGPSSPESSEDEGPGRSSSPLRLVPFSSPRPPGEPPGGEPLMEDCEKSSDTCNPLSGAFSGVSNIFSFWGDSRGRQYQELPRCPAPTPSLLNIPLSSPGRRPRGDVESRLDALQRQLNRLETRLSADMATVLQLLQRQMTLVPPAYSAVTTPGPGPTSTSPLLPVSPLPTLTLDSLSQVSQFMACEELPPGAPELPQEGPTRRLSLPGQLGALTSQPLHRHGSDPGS
As for `CCCCC(CC)C(=O)Nc1cc(C(=O)NCc2ccc(C)cc2)ccc1N1CCC2(CC1)CC(c1ccccc1)=NO2` (centres unmarked), the “hERG current change (%, negative = inhibition) at 10uM” value is given as 2.86%.

For `CCCN1CCC(NC(=S)Nc2ccc([N+](=O)[O-])cc2)CC1`, the “hERG current change (%, negative = inhibition) at 10uM” value is -52.6%.

As for `CC1C/C(=N\NC(=S)NC(C)C)CC(C)(C)C1` (centres unmarked), the “hERG current change (%, negative = inhibition) at 10uM” value is on record as 9.06%.

Regarding `N=c1c(S(=O)(=O)c2ccccc2)cc2c(=O)n3ccccc3nc2n1Cc1ccco1`, the “hERG current change (%, negative = inhibition) at 10uM” value is listed as -18.9%.

As for `COC(=O)CSc1nc(N)c(C#N)c(C(C)C)c1C#N`, the “hERG current change (%, negative = inhibition) at 10uM” value is on record as -8.45%.

As to `CS(=O)(=O)Nc1cccc(C2=NN(C(=O)c3cccc(F)c3)C(c3cccs3)C2)c1` (centres unmarked), the “hERG current change (%, negative = inhibition) at 10uM” value is reported as 3.75%.

`O=C(NCCc1ccccc1)c1ccc(Cl)c(S(=O)(=O)N2CCCC2)c1`: the “hERG current change (%, negative = inhibition) at 10uM” value was found to be -23.1%.

With `CCC(=O)N1CCN(c2nc(-c3ccc(Cl)cc3)cs2)CC1`, the “hERG current change (%, negative = inhibition) at 10uM” value was -25%.

Regarding `CC1CCN(c2ccc3nnc(CCC(=O)N4CCN(c5ccc(F)cc5)CC4)n3n2)CC1`, the “hERG current change (%, negative = inhibition) at 10uM” value is listed as -66.2%.

On to `O=C(NC(=S)NN1CCCCC1c1cccnc1)c1ccc(Cl)cc1Cl` (centres unmarked), for which the “hERG current change (%, negative = inhibition) at 10uM” value is given as -6.98%.

As to `Cc1cc(C)c2c3c(sc2n1)C(=O)N(c1ccccc1C)CC(=O)N3`, the “hERG current change (%, negative = inhibition) at 10uM” value is reported as 14.6%.

As for `CCCn1c2ccccc2c2cnn(CC(=O)NCCCN3C(C)CCCC3C)c(=O)c21` (centres unmarked), the “hERG current change (%, negative = inhibition) at 10uM” value is recorded as -41.8%.

For the compound `COc1cccc(-c2cccc(NC(=O)C3CCN(CC4CCOC4)CC3)c2)c1` (centres unmarked), the “hERG current change (%, negative = inhibition) at 10uM” value is -53.2%.

Regarding `CCOc1cc(CNCc2ccccn2)cc(Cl)c1OC.Cl`, the “hERG current change (%, negative = inhibition) at 10uM” value was 29.6%.

As to `CCCN1C2CCCC1CC(NC(=O)c1ccc(Br)cc1)C2` (centres unmarked), the “hERG current change (%, negative = inhibition) at 10uM” value is on record as -66.3%.

In the case of `Cc1ccc2nc3sc(C(=O)N4CCCc5ccccc54)c(N)c3cc2c1`, the “hERG current change (%, negative = inhibition) at 10uM” value was 2.69%.

In the case of `COCc1cccc(C2=CC(=O)C[C@H](c3ccc(OC)cc3)C2)c1`, the “hERG current change (%, negative = inhibition) at 10uM” value is recorded as -20.7%.

As to `C=CCn1cc(C=C2C(=O)N(C)C(=O)N(C)C2=O)c2ccccc21`, the “hERG current change (%, negative = inhibition) at 10uM” value is 23.9%.

For the compound `CC(C(=O)N1CCc2ccccc21)N1CCN(S(=O)(=O)c2cccs2)CC1` (centres unmarked), the “hERG current change (%, negative = inhibition) at 10uM” value is reported as -28.8%.

As to `COc1ccc(S(=O)(=O)N2CCCN(CC(=O)Nc3ccc4c(c3)OCO4)CC2)cc1`, the “hERG current change (%, negative = inhibition) at 10uM” value is listed as -61.5%.

On to `O=[N+]([O-])c1cc(C(F)(F)F)ccc1Oc1cccnc1[N+](=O)[O-]`, for which the “hERG current change (%, negative = inhibition) at 10uM” value is -7.06%.

In the case of `O=C(O)CCC(=O)NC1CCCCC1`, the “hERG current change (%, negative = inhibition) at 10uM” value worked out at 6.89%.

For `COc1ccc(CNC(=O)CN(C)Cc2ccc(SC)cc2)cc1`, the “hERG current change (%, negative = inhibition) at 10uM” value is recorded as -65.2%.

Take `Cn1cc(Br)c(C(=O)NNC(=O)Cc2ccc(Cl)cc2)n1`: the “hERG current change (%, negative = inhibition) at 10uM” value was determined as 3.6%.

`O=C(Nc1ccccc1N1CCN(C(=O)c2ccc(Cl)cc2)CC1)c1cc2ccccc2o1`: the “hERG current change (%, negative = inhibition) at 10uM” value was -2.33%.

As for `CC(=O)N1CCc2cc(S(=O)(=O)Nc3ccc(C)cc3)ccc21`, the “hERG current change (%, negative = inhibition) at 10uM” value is reported as 16.9%.

As for `COc1ccc(-n2nc(C(=O)NCC(=O)NCCCN3CCC(C)CC3)c3ccccc3c2=O)cc1Cl`, the “hERG current change (%, negative = inhibition) at 10uM” value was -74.2%.

Take `COc1ccccc1CCNC(=O)NC1CCCCC1`: the “hERG current change (%, negative = inhibition) at 10uM” value is reported as -12.1%.

For the compound `CCN1CCN(CCC(=O)Nc2cccc(C)c2)CC1.Cl`, the “hERG current change (%, negative = inhibition) at 10uM” value is recorded as 0.741%.

As for `O=C(Nc1ccncc1)c1ccc([N+](=O)[O-])cc1Cl`, the “hERG current change (%, negative = inhibition) at 10uM” value is reported as -3.15%.

In the case of `CN1C(C(=O)NCC2CC2)CC2Cn3c(nc4cc5ccccc5cc43)C21` (centres unmarked), the “hERG current change (%, negative = inhibition) at 10uM” value is -21.2%.

As to `O=C(CCNC(=O)c1ccc([N+](=O)[O-])cc1)Nc1ccc(Cl)c(S(=O)(=O)N2CCOCC2)c1`, the “hERG current change (%, negative = inhibition) at 10uM” value is listed as -66.2%.

For the compound `O=C(CN1CCN(C(=O)c2ccccc2)CC1)Nc1ncc(Br)cc1Br`, the “hERG current change (%, negative = inhibition) at 10uM” value is reported as -78.1%.

On to `CCCCNC(=S)NNC(=O)c1cc(-c2cccnc2)nc2ccccc12`, for which the “hERG current change (%, negative = inhibition) at 10uM” value was -7.41%.

For the compound `CN(c1ccccc1)C(c1ccc(F)cc1)c1nnnn1CC1CCCO1.Cl` (centres unmarked), the “hERG current change (%, negative = inhibition) at 10uM” value was -14.1%.

`NC(=O)c1ccc(NC(=O)CSc2nnc(-c3ccccn3)n2N)cc1`: the “hERG current change (%, negative = inhibition) at 10uM” value was 17.1%.

Regarding `CCCC(=O)Nc1nc2nc(C)cc(=O)n2[nH]1`, the “hERG current change (%, negative = inhibition) at 10uM” value is reported as 1.2%.

For `COC(=O)C1=C(c2ccc(OC(F)(F)F)cc2)C[C@@H]2CC[C@H]1N2C(=O)N1CCC(O)CC1`, the “hERG current change (%, negative = inhibition) at 10uM” value was -36.2%.

Turning to `Cc1ccccc1S(=O)(=O)Cc1ccc(C(=O)NCCc2ccccc2)o1`, the “hERG current change (%, negative = inhibition) at 10uM” value was -30.6%.

With `CC(C)Oc1ccc(S(=O)(=O)N2CCOCC2)cc1NC(=O)C1CCCCC1`, the “hERG current change (%, negative = inhibition) at 10uM” value is listed as -19.6%.

In the case of `O=C(OCC(=O)N1CCCC1=O)c1cc(S(=O)(=O)N2CCOCC2)ccc1F`, the “hERG current change (%, negative = inhibition) at 10uM” value is listed as -22.5%.

For `CCCS(=O)(=O)N1CCC(C(=O)NCCN2CCCC2)CC1`, the “hERG current change (%, negative = inhibition) at 10uM” value is recorded as -7.65%.

Regarding `CN1CCN(CC(=O)N/N=C\c2c[nH]c3ccccc23)CC1`, the “hERG current change (%, negative = inhibition) at 10uM” value came out at 16.2%.

For the compound `CCN(CCNC(=O)C1CCN(S(=O)(=O)c2c(C)noc2C)CC1)c1ccccc1`, the “hERG current change (%, negative = inhibition) at 10uM” value was -1.06%.

Consider `CCc1cc(=O)oc2cc(C)cc(OCC(=O)N3CCC(C(=O)NC(C)C)(c4ccccc4)CC3)c12`, for which the “hERG current change (%, negative = inhibition) at 10uM” value came to -43.6%.

With `CCC1CCCCN1CCCNC(=O)c1cn(C)c2ccc(S(=O)(=O)N3CCOCC3)cc2c1=O` (centres unmarked), the “hERG current change (%, negative = inhibition) at 10uM” value was 21.3%.

For `O=C(NC(=S)Nc1ccc(CN2CCOCC2)cc1)c1cccc([N+](=O)[O-])c1`, the “hERG current change (%, negative = inhibition) at 10uM” value is given as 10.7%.

As to `COc1ccc(N2CC(NC(=O)c3cccc4ccccc34)CC2=O)cc1OC` (centres unmarked), the “hERG current change (%, negative = inhibition) at 10uM” value was -2.85%.

With `COc1ccc(CN2CCNC(=O)C2CC(=O)NCC2CCOCC2)c(C)c1C` (centres unmarked), the “hERG current change (%, negative = inhibition) at 10uM” value was found to be -19.6%.

Consider `Cc1c(C(=O)N(Cc2ccc(N(C)C)cc2)CC2CCCO2)oc2ccccc12` (centres unmarked), for which the “hERG current change (%, negative = inhibition) at 10uM” value is listed as -26.5%.

For the compound `Cc1cc(C)nc(NC(=O)c2ccccc2O)n1`, the “hERG current change (%, negative = inhibition) at 10uM” value came out at 18.3%.

For `COc1ccc(S(=O)(=O)Cc2ccc(C(=O)N3CCc4ccccc4C3)o2)cc1`, the “hERG current change (%, negative = inhibition) at 10uM” value is -59%.

With `CCOc1ccc(NC(=S)NCc2nc3ccccc3[nH]2)cc1`, the “hERG current change (%, negative = inhibition) at 10uM” value is recorded as -74%.

For the compound `CC(=O)c1sc(NC(=O)c2cc(S(=O)(=O)N3CCOCC3)ccc2F)nc1C`, the “hERG current change (%, negative = inhibition) at 10uM” value is -1.54%.

`CCCC1=C(C(=O)OCC)C(c2ccc(F)cc2)n2ncnc2N1` (centres unmarked): the “hERG current change (%, negative = inhibition) at 10uM” value was -21.3%.

Take `O=C(Cn1cc(C(=O)C2CCCCC2)c2ccccc21)NCC1CCCO1` (centres unmarked): the “hERG current change (%, negative = inhibition) at 10uM” value is on record as -14.8%.

Turning to `COc1cc(NC(=O)CN2CCN(Cc3ccc4c(c3)OCO4)CC2)cc(OC)c1.O=C(O)C(=O)O`, the “hERG current change (%, negative = inhibition) at 10uM” value stood at -47%.

With `O=[N+]([O-])c1ccc(N2CCN(Cc3ccc(Br)o3)CC2)cc1`, the “hERG current change (%, negative = inhibition) at 10uM” value is on record as -65.1%.

With `CC1CCC(NC(=O)C(Cc2ccccc2)n2cccc2)CC1` (centres unmarked), the “hERG current change (%, negative = inhibition) at 10uM” value stood at -14.9%.

Regarding `Cn1c(=NC(=O)c2ccco2)sc2ccccc21`, the “hERG current change (%, negative = inhibition) at 10uM” value was 11.6%.

For the compound `Cc1ccc2c(c1)c1c3n2CCN(CC(N)=O)C3CCC1` (centres unmarked), the “hERG current change (%, negative = inhibition) at 10uM” value is on record as 25.6%.

Regarding `O=C(CCc1ccccc1)Nc1cc(NC(=O)CCc2ccccc2)cc(C(=O)O)c1`, the “hERG current change (%, negative = inhibition) at 10uM” value amounted to -22%.

On to `CCn1c(SCc2nc(-c3ccc(OC)c(OC)c3)no2)nnc1-c1cccs1`, for which the “hERG current change (%, negative = inhibition) at 10uM” value was -40.1%.

As for `COCCSc1ccccc1C(=O)Nc1cc([N+](=O)[O-])ccc1OC`, the “hERG current change (%, negative = inhibition) at 10uM” value is listed as -28.8%.

As for `CCCCC1CC1C(=O)Nc1ncc2c(n1)CC(C)(C)CC2=O` (centres unmarked), the “hERG current change (%, negative = inhibition) at 10uM” value is given as -57.5%.
